From PubChem BioAssay (NCATS)
Results filed as inconclusive are left out. A call without a number means that no potency is given here. Active and inactive are the calls of the source. Unless noted, calls follow the shape of the dose curve; as a rule, active = well fitted curve in the direction sought with a large enough effect; inconclusive = small, poorly fitted or top-dose-only effect, or another doubt; inactive = no such curve, though single readings can be large; an effect the other way counts as inactive or inconclusive.

How the values were obtained:
[1] = target: Phospholipid hydroperoxide glutathione peroxidase GPX4 (Homo sapiens) (UniProt P36969); experiment: Primary qHTS Assay for Inhibitors of Recombinant Selenoprotein Glutathione Peroxidase 4 (GPX4) (AID 1845192); settings: outcome: dose series up to 50 µM unless noted; also: nearly all actives have a fitted effect of over 65% in size
Procedure, shortened: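 NADPH consumption followed by fluorescence at 340/450 nm, t=0 and after 15 min at room temperature. Reaction started with cumene hydroperoxide (0.5 mM final) after 30 min compound–GPX4 preincubation; final 200 nM GPX4, 100 nM GR, 1 mM GSH, 0.5 mM NADPH.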

[2] = target: Cytochrome P450 2C19 (Homo sapiens) (UniProt P33261); experiment: qHTS Assay for Inhibitors and Substrates of Cytochrome P450 2C19 (AID 899); also: potency is read from the fitted curve at half-maximal effect; nearly all actives have a fitted effect of over 60% in size
Procedure, shortened: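 Reactions contain 5nM enzyme, 10uM Luciferin-H EGE (KM) and 50mM KPO4; compound preincubates 10 min at 37C, NADPH regeneration starts turnover for 60 min. Luminescence after detection reagent gives activity.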

[3] = NFAT Signaling Pathway (AID 444; active = well fitted curve in either direction with a large enough effect, not every such curve was filed as active;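 also: carbachol stimulus at about its EC50 of 1 µM final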); settings: Jurkat NFAT-bla M1, carbachol, beta-lactamase ratio, 5 h; at 38 µM (top of the series)
Procedure, shortened: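 Read-out: CCF4 FRET ratio (460 nm/530 nm) after 1 h RT dye loading, used for %activity and AC50 from titration series. Cells: Jurkat NFAT-β-lactamase/M1 line, treated with compound plus 1 uM carbachol for 5 h, 37 °C.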

[4] = Stat Signaling Pathway (AID 446; active = well fitted curve in either direction with a large enough effect, not every such curve was filed as active;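 also: ME-180 cervical cancer cells given 40 pM IL-6 alongside compound; SIE-controlled beta-lactamase reporter measured as 460/530 nm FRET emission ratio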); settings: ME-180 (cervical carcinoma) SIE beta-lactamase reporter, IL-6 stimulated, 5 h
Procedure, shortened: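 Normalization used AC90 stimulation (300 pM IL-6) and AC90 inhibition (125 nM pan-JAK inhibitor at 40 pM IL-6). The underlying signal is SIE-driven beta-lactamase in ME-180 cells after 5 h IL-6 exposure with compound.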

[5] = target: Guanine nucleotide-binding protein G(i) subunit alpha-1 (Homo sapiens) (UniProt P63096); experiment: qHTS Assay for Inhibitors of RGS12 GoLoco Motif Activity (Green Fluorophore) (AID 879);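 also: negative values mean loss of peptide binding seen as reduced polarization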
Procedure, shortened: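 A drop in FITC polarization marked displacement of the FITC-tagged RGS12 GoLoco peptide (10 nM) from Gαi1 (50 nM). Compounds were incubated 10 min at room temperature in Tris pH 7.5 buffer containing 150 mM NaCl, 0.1 mM GDP and 0.05% NP40; unlabeled peptide titration served as control.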

[6] = target: Cytochrome P450 2C9 (Homo sapiens) (UniProt P11712); experiment: qHTS Assay for Inhibitors and Substrates of Cytochrome P450 2C9 (AID 883); also: nearly all actives have a fitted effect of over 60% in size
Procedure, shortened: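 Turnover of Luciferin-H (100uM, KM) by 10nM human CYP2C9 was measured over 60 min at 37C with NADPH regeneration; inhibitors and some substrates reduce luminescence. Data normalized to sulphaphenazole 57uM.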

[7] = target: Pyruvate kinase (Leishmania mexicana) (UniProt Q27686); experiment: qHTS Validation Assay for Inhibitors of Leishmania Mexicana Pyruvate Kinase (AID 945)
Procedure, shortened: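 Eight-point qHTS titrations; enzyme 0.2 nM LmPYK (E451W mutant); substrates 0.5 mM PEP, 0.1 mM ADP; 7 mM MgCl2; 1 h room temperature; PKLight luminescence normalized to neutral control.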

[8] = target: Pyruvate kinase PKM (Homo sapiens) (UniProt P14618); experiment: qHTS Assay for Activators of Human Muscle Pyruvate Kinase (AID 954; active = well fitted curve in the direction sought with a large enough effect, not every such curve was filed as active)
Procedure, shortened: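 Compound pinned into substrate mix (0.5 mM PEP, 0.1 mM ADP), then 0.1 nM PKM2 added; 1 h, RT. Stop/detection luciferase reagent added, luminescence read. Normalized to no-inhibition and no-enzyme or reference-inhibitor controls.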

[9] = target: Alpha-galactosidase A (Homo sapiens) (UniProt P06280); experiment: Counterscreen for Glucocerebrosidase Inhibitors: qHTS Assay for Human alpha-Galactosidase at pH 4.5 (AID 992)
Procedure, shortened: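 Steps: enzyme (2 nM final), then compound across 0.7 nM to 77 uM, then 80 uM fluorogenic galactopyranoside substrate; incubate 20 min at room temperature; quench at pH 10; measure fluorescence at 365/440 nm.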

[10] = target: alpha-glucosidase (Oryza sativa, rice) (UniProt Q653V4); experiment: Counterscreen for Glucocerebrosidase Inhibitors: qHTS Assay for Rice alpha-Glucosidase at pH 5.0 (AID 997)
Procedure, shortened: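 Endpoint fluorogenic assay at pH 5.0: compounds (0.7 nM to 77 uM) titrated against 4 nM rice enzyme and 400 uM 4-MU-alpha-glucoside for 20 min at room temperature; NaOH/glycine stop, read ex 365/em 440 nm, Hill-fitted AC50.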

[11] = Counterscreen qHTS for small molecule stabilizers of the endoplasmic reticulum resident proteome: GLuc-NoTag assay (AID 1508627);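 also: SH-SY5Y cells given compound then 100 nM thapsigargin to empty ER calcium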
Procedure, shortened: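 Counterscreen line: SH-SY5Y-GLuc-NoTag cells, treated with compound 19 hr before a 4 hr, 100 nM thapsigargin calcium depletion. Secreted Gaussia luciferase in the medium was measured by luminescence after coelenterazine was added (0.07x final), with cells unlysed.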

[12] = target: Catechol O-methyltransferase (Homo sapiens) (UniProt P21964); experiment: Confirmatory Screen for Target Class Profiling of Small Molecule Inhibitors of Methyltransferases (AID 1745852); settings: MTase-Glo luminescence, SAH detection, recombinant enzyme; measured here: COMT max response; stronger effect = lower value
[13] = target: Guanidinoacetate N-methyltransferase (Homo sapiens) (UniProt Q14353); experiment: as above; settings: activity change, negative = inhibition: at 57.3 µM (top of the series) unless noted
[14] = target: Nicotinamide N-methyltransferase (Homo sapiens) (UniProt P40261); experiment: as above; settings: MTase-Glo luminescence, SAH detection, recombinant enzyme; measured here: NNMT max response; stronger effect = lower value
[15] = target: Phenylethanolamine N-methyltransferase (Homo sapiens) (UniProt P11086); experiment: as above; settings: MTase-Glo luminescence, SAH detection, recombinant enzyme; measured here: PNMT max response; stronger effect = lower value
[16] = qHTS to identify inhibitors of the type 1 interferon - major histocompatibility complex class I in skeletal muscle: primary screen against the NCATS Mechanism Interrogation Plate v5.0 (MIPE) Libary (AID 1347411); also: nearly all actives have a fitted effect of over 65% in size
Procedure, shortened: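 Seed engineered human myoblasts (HLA-B HiBit) in medium without dexamethasone containing 4 ng/ml IFN-beta; after 1 hr add compound titrations (top 46 uM final). Incubate 24 hrs at 37 C, lyse 10 min with HiBiT reagent, read luminescence.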

[17] = Tertiary RLuc qRT-PCR qHTS assay for Zika virus inhibitors (AID 1347169); also: top concentration of the series differs between compounds; nearly all actives have a fitted effect of over 55% in size
Procedure, shortened: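 Inhibition of ZIKV-RLuc replication in Vero cells, read as Renilla luminescence 1-1.5 hrs after live-cell substrate addition, following 48-72 hrs infection at MOI 1-2 in presence of compound.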

[18] = target: Rap guanine nucleotide exchange factor 4 (Homo sapiens) (UniProt Q8WZA2); experiment: Confirmatory qHTS for antagonist of cAMP-regulated guanine nucleotide exchange factor 4 (EPAC2) (AID 1645885); also: nearly all actives have a fitted effect of over 25% in size; also: potency is read from the fitted curve at half-maximal effect
[19] = target: Rap guanine nucleotide exchange factor 3 (Homo sapiens) (UniProt O95398); experiment: Counterscreen qHTS for antagonist of cAMP-regulated guanine nucleotide exchange factor 3 (EPAC1) (AID 1645888);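 also: fluorescence loss as bound BODIPY-GDP is released from Rap1B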
Procedure, shortened: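 Rap1B-BODIPY-GDP 250 nM + GDP 50 uM; cpds 7-pt, final 9.74 nM–152 uM (activator mode) or from 7.32 nM upwards (inhibitor mode); RT; FI 480/540 nm at 5 and 30 min, then ± cAMP, reread.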

Rap guanine nucleotide exchange factor 4 (Homo sapiens), sequence (Q8WZA2 whole entry, looked up): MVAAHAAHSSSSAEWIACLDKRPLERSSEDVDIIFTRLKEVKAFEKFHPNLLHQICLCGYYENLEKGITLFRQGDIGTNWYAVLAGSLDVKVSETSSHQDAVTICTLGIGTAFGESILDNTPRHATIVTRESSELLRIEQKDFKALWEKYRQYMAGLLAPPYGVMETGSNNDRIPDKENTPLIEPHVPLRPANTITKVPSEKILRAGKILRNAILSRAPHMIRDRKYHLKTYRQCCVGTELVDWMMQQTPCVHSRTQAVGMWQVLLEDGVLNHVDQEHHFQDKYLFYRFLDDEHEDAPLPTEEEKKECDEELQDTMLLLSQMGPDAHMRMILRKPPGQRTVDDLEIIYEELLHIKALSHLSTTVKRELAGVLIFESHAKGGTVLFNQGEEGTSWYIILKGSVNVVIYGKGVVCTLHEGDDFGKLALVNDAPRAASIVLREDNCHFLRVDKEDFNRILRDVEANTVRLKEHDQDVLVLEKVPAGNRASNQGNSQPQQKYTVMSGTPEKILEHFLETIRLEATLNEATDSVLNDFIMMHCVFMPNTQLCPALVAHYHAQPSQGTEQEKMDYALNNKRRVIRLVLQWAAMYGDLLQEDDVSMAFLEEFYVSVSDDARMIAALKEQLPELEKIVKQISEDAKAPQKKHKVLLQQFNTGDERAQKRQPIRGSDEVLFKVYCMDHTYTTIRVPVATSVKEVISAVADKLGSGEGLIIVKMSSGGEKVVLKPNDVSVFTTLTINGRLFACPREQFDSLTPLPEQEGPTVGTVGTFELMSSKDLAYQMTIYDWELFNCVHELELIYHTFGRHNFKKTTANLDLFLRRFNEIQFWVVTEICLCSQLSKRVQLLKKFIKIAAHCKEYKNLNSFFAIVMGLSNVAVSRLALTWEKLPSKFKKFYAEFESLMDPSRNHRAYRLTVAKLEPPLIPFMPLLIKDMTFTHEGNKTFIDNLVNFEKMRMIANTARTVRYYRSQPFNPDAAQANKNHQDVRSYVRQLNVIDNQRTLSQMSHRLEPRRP
Cytochrome P450 2C9 (Homo sapiens), sequence (P11712 whole entry, looked up): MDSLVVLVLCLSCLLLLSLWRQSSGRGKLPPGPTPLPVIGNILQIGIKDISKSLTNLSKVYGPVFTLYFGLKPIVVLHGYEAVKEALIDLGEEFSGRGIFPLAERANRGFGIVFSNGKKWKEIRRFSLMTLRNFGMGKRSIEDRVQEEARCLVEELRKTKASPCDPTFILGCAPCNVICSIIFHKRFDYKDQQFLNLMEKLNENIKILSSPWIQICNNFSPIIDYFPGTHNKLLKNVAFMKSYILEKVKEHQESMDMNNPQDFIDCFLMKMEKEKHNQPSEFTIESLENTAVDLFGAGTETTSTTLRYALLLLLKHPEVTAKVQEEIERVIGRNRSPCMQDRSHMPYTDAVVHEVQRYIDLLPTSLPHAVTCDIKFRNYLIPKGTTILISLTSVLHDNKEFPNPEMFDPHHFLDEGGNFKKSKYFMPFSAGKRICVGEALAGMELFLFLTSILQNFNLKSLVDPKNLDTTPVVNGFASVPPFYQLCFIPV
Catechol O-methyltransferase (Homo sapiens), sequence (P21964 whole entry, looked up): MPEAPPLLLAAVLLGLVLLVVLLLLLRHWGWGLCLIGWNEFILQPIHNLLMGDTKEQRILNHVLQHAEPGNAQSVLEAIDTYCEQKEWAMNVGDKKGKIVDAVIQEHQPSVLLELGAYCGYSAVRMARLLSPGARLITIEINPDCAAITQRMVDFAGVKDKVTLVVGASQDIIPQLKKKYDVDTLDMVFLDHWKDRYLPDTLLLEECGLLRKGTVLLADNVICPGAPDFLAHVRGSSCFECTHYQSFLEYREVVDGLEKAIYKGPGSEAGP
Phenylethanolamine N-methyltransferase (Homo sapiens), sequence (P11086 whole entry, looked up): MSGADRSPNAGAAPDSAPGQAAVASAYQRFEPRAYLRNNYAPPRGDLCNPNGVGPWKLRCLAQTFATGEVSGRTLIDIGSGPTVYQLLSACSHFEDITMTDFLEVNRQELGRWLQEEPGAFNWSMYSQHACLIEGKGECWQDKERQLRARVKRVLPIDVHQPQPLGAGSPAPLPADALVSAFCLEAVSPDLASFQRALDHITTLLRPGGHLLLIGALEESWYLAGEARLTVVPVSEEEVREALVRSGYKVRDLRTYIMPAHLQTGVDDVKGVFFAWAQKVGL
Guanine nucleotide-binding protein G(i) subunit alpha-1 (Homo sapiens), sequence (P63096 whole entry, looked up): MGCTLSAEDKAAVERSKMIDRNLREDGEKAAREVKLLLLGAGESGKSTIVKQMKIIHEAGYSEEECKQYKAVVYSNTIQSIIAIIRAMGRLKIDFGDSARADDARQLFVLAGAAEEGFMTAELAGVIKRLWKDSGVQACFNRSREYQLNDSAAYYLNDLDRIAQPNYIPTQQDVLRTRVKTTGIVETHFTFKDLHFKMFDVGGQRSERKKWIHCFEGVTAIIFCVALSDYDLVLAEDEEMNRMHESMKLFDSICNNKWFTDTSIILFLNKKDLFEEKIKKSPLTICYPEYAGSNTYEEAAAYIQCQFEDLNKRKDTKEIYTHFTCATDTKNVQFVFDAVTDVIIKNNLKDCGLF
Phospholipid hydroperoxide glutathione peroxidase GPX4 (Homo sapiens), sequence (P36969 whole entry, looked up): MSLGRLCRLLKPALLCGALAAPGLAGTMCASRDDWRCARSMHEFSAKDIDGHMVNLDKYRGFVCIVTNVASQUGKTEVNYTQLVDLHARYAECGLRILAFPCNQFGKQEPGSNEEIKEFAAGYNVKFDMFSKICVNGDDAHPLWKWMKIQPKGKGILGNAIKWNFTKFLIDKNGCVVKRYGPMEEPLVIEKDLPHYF
Cytochrome P450 2C19 (Homo sapiens), sequence (P33261 whole entry, looked up): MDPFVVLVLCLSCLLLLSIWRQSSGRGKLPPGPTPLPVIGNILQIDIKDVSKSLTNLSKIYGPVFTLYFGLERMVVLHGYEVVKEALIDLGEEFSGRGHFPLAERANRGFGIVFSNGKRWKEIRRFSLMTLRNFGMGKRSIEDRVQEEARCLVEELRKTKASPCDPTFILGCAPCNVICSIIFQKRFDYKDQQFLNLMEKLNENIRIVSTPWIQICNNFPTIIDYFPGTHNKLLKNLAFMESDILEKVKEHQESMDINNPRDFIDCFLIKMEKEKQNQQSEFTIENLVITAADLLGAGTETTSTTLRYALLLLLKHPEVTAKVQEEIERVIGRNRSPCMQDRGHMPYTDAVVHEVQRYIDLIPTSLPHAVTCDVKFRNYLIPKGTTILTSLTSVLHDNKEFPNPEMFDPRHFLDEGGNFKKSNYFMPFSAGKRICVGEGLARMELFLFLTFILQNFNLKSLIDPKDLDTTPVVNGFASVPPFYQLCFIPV
Pyruvate kinase (Leishmania mexicana), sequence (Q27686 2-499 E452W): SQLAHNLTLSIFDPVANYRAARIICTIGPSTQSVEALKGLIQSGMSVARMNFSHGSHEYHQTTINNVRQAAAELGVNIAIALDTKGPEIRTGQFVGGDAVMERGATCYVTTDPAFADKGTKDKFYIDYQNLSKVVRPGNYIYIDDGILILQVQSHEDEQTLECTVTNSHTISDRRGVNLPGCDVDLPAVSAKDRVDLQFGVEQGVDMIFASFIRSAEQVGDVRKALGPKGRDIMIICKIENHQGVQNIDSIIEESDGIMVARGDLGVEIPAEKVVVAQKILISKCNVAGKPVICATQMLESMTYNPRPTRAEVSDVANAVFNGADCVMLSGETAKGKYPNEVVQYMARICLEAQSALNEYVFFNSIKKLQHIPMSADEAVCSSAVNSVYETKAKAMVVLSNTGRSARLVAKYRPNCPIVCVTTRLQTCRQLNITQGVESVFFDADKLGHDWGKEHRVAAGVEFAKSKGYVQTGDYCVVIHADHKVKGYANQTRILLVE
Pyruvate kinase PKM (Homo sapiens), sequence (P14618 whole entry, looked up): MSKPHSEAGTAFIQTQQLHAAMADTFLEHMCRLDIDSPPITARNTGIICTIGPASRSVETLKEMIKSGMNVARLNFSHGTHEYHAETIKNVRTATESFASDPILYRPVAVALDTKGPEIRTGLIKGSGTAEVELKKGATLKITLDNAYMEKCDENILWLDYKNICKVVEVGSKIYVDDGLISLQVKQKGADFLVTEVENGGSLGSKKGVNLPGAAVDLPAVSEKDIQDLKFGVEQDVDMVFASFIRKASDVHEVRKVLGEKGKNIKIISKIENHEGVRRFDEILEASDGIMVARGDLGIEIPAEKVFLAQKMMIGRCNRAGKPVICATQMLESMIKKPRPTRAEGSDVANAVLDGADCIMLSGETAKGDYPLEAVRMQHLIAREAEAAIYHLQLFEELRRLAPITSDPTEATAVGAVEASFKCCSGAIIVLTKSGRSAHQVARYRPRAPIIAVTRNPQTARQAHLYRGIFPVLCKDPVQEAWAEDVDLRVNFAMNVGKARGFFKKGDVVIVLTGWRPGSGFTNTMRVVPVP
Nicotinamide N-methyltransferase (Homo sapiens), sequence (P40261 whole entry, looked up): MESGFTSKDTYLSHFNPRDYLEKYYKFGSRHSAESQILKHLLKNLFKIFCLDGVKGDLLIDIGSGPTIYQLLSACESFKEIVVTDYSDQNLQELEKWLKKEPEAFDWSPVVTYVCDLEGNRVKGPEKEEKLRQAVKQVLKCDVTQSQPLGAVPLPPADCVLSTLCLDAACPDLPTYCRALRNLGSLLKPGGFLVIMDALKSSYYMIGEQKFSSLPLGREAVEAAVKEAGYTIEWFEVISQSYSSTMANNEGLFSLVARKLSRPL
Alpha-galactosidase A (Homo sapiens), sequence (P06280 whole entry, looked up): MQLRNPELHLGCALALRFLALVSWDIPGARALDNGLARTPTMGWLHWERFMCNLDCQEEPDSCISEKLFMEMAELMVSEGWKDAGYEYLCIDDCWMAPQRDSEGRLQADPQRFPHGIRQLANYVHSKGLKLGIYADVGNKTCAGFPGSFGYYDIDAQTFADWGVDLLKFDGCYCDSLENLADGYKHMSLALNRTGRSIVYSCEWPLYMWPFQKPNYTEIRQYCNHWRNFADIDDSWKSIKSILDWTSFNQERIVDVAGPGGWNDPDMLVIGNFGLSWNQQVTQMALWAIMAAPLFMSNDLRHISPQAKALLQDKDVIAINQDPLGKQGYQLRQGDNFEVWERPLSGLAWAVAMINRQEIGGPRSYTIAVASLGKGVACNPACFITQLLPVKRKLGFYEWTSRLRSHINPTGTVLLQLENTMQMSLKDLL

CC1(C)CC[C@]2(C(=O)O)CC[C@]3(C)C(=CC[C@@H]4[C@@]5(C)C[C@@H](O)[C@H](O)C(C)(C)[C@@H]5CC[C@]43C)[C@@H]2C1
Potency [1]: inactive

CC1(C)CO[C@H](CC(=O)O)CN1
Potency [2]: 5.01 µM (active)

Oc1cc2c(cc1O)[C@H](c1ccccc1)CNCC2
activity change, negative = inhibition [3]: -1.81% (inactive)
activity, negative = inhibition ([4]; at 38 µM (top of the series)): 0.446% (inactive)
outcome [5]: inactive
Potency [6]: inactive
Potency [7]: inactive
outcome [8]: inactive
outcome [9]: inactive
outcome [10]: inactive
Potency [11]: inactive

Nc1ccc(-c2cnc(N)c(-c3ccc(Cl)cc3)c2)cn1
activity [12]: -71.5%
activity change, negative = inhibition [13]: -1.94%
activity [14]: -33.1%
activity [15]: -5.01%

Cc1cc(/C=c2/sc3nc4ccccc4n3c2=O)c(C)n1-c1ccccc1
Potency [16]: inactive

CCCCC[C@H](O)/C=C/C1=C(CCCCCCC(=O)O)C(=O)CC1
activity, negative = inhibition ([4]; at 17.2 µM (top of the series)): 0.776% (inactive)

O=C(OCc1cc(=O)n2nc(C3CC3)sc2n1)c1ccc(NC(=O)c2ccccc2F)cc1
Potency [17]: inactive

O=C(NCc1ccccc1Cl)c1ccc2c(O)c(S(=O)(=O)c3ccccc3)c(=O)[nH]c2c1
Potency [17]: inactive

COC(=O)CCC(=O)OC1(C)C(=O)C=C2C=C(C3CC3)N(CCCOC(C)C)C=C2C1=O (stereo not drawn)
Potency [18]: inactive
outcome [19]: inactive

CCCCCCCC/C=C\CCCCCCCC(=O)N[C@@H](CO)Cc1ccc(O)cc1
Potency [6]: inactive

CC[C@]1(c2ncc[nH]2)Cc2ccccc2O1
Potency [18]: 44.1 µM (active)
